Bioassay records from PubChem.
rCAG binder-1: binders of r(CAG) RNA repeats, primary screen, biochemical, fluorescence. r(CAG) RNA repeat, TO-PRO-1 dye displacement fluorescence. inhibition, % at 3 µM. 370,000 compounds, 1.3% hits. AID 651821, 2012;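 active = inhibition above the plate cutoff, the mean of all test compounds on that plate plus 3 SD, cut at about 35% in these data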;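 also: 0% = DMSO alone and 100% = 100 µM mitoxantrone as full dye displacement; higher means more dye released from RNA so lower well fluorescence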
UHRF1 MBD2 ctr: UHRF1 methylated DNA binding inhibitors, primary screen, counter-screen for MBD2 inhibitor project, biochemical, TR-FRET, human UHRF1, single concentration | UHRF1 binding to methylated oligo | inhibition, % at 4.4 µM | 370,000 compounds, 0.75% hits; in the data active = inhibition above about 21%;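 also: UHRF1 SRA domain binding a hemimethylated CpG hairpin DNA probe; 0% = median of test compound wells and 100% = reference inhibitor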
LEDGF integ inh: blockers of LEDGF/p75-dependent integrase strand transfer – biochemical, TR-FRET, high throughput, primary screen; AID 743269, 2014; inhibition, % at 3.7 µM; HIV-1 integrase (with human LEDGF/p75); TR-FRET IN-LEDGF/p75 DNA integration, Eu/Cy5; 370,000 compounds, 0.64% hits;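 active = inhibition above the screen-wide mean plus 3 SD, cut at about 13% in these data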;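 also: signal is the Cy5 over europium emission ratio at 671 and 618 nm; 0% = plate median of compound wells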
MBD2 DNA inh: inhibitors of MBD2 binding to methylated DNA, primary screen, biochemical, TR-FRET, DNA-binding domain, human; Methyl-CpG-binding domain protein 2 (Homo sapiens), Q9UBB5; MBD2 binding to methylated oligonucleotide; inhibition, % at 4.4 µM; 370,000 compounds, 0.31% hits; in the data active = inhibition above about 13%
Target sequence (Q9UBB5 whole entry, looked up, the tested form may be a part): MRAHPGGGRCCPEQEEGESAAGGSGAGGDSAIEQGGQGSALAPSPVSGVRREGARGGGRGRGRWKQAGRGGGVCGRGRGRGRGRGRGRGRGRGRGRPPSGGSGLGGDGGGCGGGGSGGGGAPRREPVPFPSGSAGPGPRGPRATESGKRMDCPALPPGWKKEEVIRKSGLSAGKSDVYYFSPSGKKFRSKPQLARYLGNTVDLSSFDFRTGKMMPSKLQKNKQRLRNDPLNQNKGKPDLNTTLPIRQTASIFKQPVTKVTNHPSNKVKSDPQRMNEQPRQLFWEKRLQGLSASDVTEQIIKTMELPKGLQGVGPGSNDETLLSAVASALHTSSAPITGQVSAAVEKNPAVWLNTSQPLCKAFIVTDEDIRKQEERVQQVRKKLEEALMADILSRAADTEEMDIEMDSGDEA
DNMT1 inh: human DNMT1 methyltransferase inhibitors, primary screen, biochemical, molecular beacon, fluorescence, HinP1I cleavage, uHTS. inhibition (reported as % activation of signal), % at 10 µM. 360,000 compounds, 0.83% hits. AID 588458, 2011; in the data active = inhibition above about 50%
PG9 binder: binders of HIV-1 gp120 antibody PG9, primary screen, biochemical, TR-FRET; HIV-1 gp120 / PG9 antibody interaction; TR-FRET gp120-PG9 antibody binding; inhibition, % at 6.7 µM; 360,000 compounds, 0.43% hits; AID 624416, 2012; in the data active = inhibition above about 8.5%
rCAG bind conf: small molecules binding CAG repeat RNA – biochemical, fluorescence, confirmation. shares compounds with rCAG binder-1. r(CAG) RNA repeat, TO-PRO-1 dye displacement fluorescence. inhibition, % at 3 µM. 4,300 compounds, 70% hits. AID 652065, 2013;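 active = inhibition above a per-plate cutoff, the mean inhibition of sample wells plus 3 SD, cut at about 35% in these data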;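 also: loss of TO-PRO-1 fluorescence as compound displaces dye from 1x1 AA loop RNA; 0% = DMSO only wells and 100% = 100 µM mitoxantrone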
DNA CAG counter: displacement of TO-PRO-1 from CAG DNA duplex, counter-screen for rCAG RNA repeat binder project, biochemical, fluorescence, TO-PRO-1 dye, d(CAG) DNA oligo | inhibition, % at 3 µM | AID 652068, 2013 | shares compounds with rCAG binder-1 | 4,300 compounds, 94% hits | d(CAG) DNA oligo TO-PRO-1 dye displacement;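 active = inhibition above its plate's cutoff, the mean test-well inhibition plus 3 SD, cut at about 4.8% in these data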;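 also: 0% = DNA dye mix with DMSO and 100% = 100 µM mitoxantrone; hits displace the dye from DNA and so lower well fluorescence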
dCAG dye DR: inhibitors of DNA CAG/GTC TO-PRO-1 complex, dose response, counter-screen for rCAG RNA repeat binder project, biochemical, fluorescence, TO-PRO-1 dye; shares compounds with rCAG binder-1; DNA CAG/GTC duplex TO-PRO-1 dye displacement fluorescence; IC50, µM; 250 compounds, 20% hits; AID 686960, 2013; in the data active = IC50 below about 10 µM
dCAG DNA bind: TO-PRO-1 dye complex inhibitors on d(CAG) DNA, dose response, counter-screen, biochemical, fluorescence, late stage; shares compounds with rCAG binder-1; IC50, µM; d(CAG) DNA duplex TO-PRO-1 dye displacement; 30 compounds, 80% hits
rCAG binder-2: molecules binding r(CAG) RNA repeats, late stage dose response, late-stage follow-up, biochemical, fluorescence, dose response, powder samples. shares compounds with rCAG binder-1. r(CAG) RNA TO-PRO-1 dye displacement. IC50, µM. 30 compounds, 100% hits. AID 720651, 2013
The depositor's hits bear a star; i = inactive; x = not tested or not shown. A selection: hits, their analogues and other compounds. The true share with any hit is near 3.5%. Unless noted, no rule for the calls is given here.

SMILES	rCAG binder-1	UHRF1 MBD2 ctr	LEDGF integ inh	MBD2 DNA inh	DNMT1 inh	PG9 binder	rCAG bind conf	DNA CAG counter	others
Cc1cc(NS(=O)(=O)c2ccc(NC(=O)c3oc4ccccc4c3C)cc2)no1	41*	3	3	-1	-2	1	41*	11*
CC12CCC(C/C1=N\N=C1\NC(=O)/C(=C\c3cccc(Br)c3)S1)C2(C)C (configuration not stated)	50*	-1	-3	-2	10	-1	60*	28*
CCc1ccc([C@@H]2CC=C(C(=O)O)[C@H](c3cccc(Cl)c3)N2S(=O)(=O)c2ccc(C)cc2)cc1	82*	3	1	-2	3	1	76*	36*
O=C(NC1CCN(Cc2ccccc2)CC1)c1ccccc1	-1	-1	-2	-4	2	0	x	x
COc1ccc(-c2nc(/C=C3\C(C)=Nc4ccccc43)c(O)o2)cc1	52*	-2	-3	-3	-11	-1	35*	20*
O=C(COc1ccc2c(c1)oc(=O)c1ccccc12)N[C@@H](Cc1c[nH]c2ccccc12)C(=O)O	51*	0	-3	3	1	0	54*	18*
NC(=O)c1ccc(N2CCN(S(=O)(=O)c3cccs3)CC2)c([N+](=O)[O-])c1	2	-5	-2	-5	5	-1	x	x
CCC1=C(C)CN(C(=O)NCCc2ccc(S(=O)(=O)NC(=O)NC3CCC(C)CC3)cc2)C1=O (configuration not stated)	42*	-1	0	6	3	0	33	5.0*
CC(/C=C1\SC(=S)N(NS(=O)(=O)c2ccc(C)cc2)C1=O)=C\c1ccccc1	62*	2	-4	4	33	-2	87*	60*
C[C@H](O)[C@@H]1C(=O)N2CCc3c([nH]c4cccc(-c5ccccc5)c34)[C@@H]2C[C@@H]1N(C)C(=O)c1ccccc1	11	-2	2	7	x	3	x	x
Cc1cccc(NS(=O)(=O)c2nnc(NC(=O)c3ccc(C)c(C)c3)s2)c1	41*	0	-3	1	-2	0	37*	14*
O=C(NCCCN1CCOCC1)C1Nc2ccc(OC(F)(F)F)cc2C2C=CCC12 (configuration not stated)	6	-4	0	-5	-8	1	x	x
O=C(Nc1ccc(S(=O)(=O)Nc2cnc3ccccc3n2)cc1)c1ccc(Cl)cc1Cl	66*	2	4	7	0	2	48*	15*
N#Cc1c(-c2cccs2)nc(SCC(=O)c2cccs2)[nH]c1=O	79*	0	0	2	0	4	65*	29*
C[C@@H]1C=CC(=O)O[C@@H]1c1ccc(Cl)cc1	0	3	1	-2	x	-3	x	x
O=C(O)C/C(=C\c1cc2c(cc1Br)OCO2)c1nc2ccccc2s1	35*	1	3	0	-2	1	36*	9.5*
Cc1ccc([C@@H]2CC=C(C(=O)O)[C@H](c3ccccc3)N2S(=O)(=O)c2ccccc2C)cc1	55*	-1	0	2	6	-1	57*	20*
O=C(/C=C/c1ccc(O)c(O)c1)c1ccc(S(=O)(=O)N2CCCCCC2)cc1	46*	7	6	-1	-11	-2	48*	26*
CCOc1cccc(C(=O)Nc2ccc(N3CCCC3)cc2)c1	-2	1	-3	1	37	-12	x	x
O=C1NC(=Nc2cccc(O)c2)S/C1=C\c1cccc([N+](=O)[O-])c1	47*	-4	3	-1	-6	-1	33	11*
CCCCOc1cccc(C(=O)NC(=S)Nc2ccc(Cl)c(C(=O)O)c2)c1	44*	-4	4	-1	0	1	49*	9.4*	dCAG dye DR=>30
O=C(NCc1ccc(Br)cc1)OC1CC2CC1[C@H]1CCCCN1C2=O (some centres not stated)	2	-1	3	3	x	0	x	x
N#Cc1c(-c2ccccc2)nc(SCC(=O)Nc2nnc(C(F)(F)F)s2)[nH]c1=O	46*	1	9	0	0	6	23	5.6*
CCc1ccc(OC(=O)c2cccnc2)cc1	-3	-2	1	-2	-2	2	x	x
O=C(Nc1cc(Cl)ccc1Cl)c1ccco1	3	-1	3	-6	2	0	x	x
O=C(Nc1cc(C(F)(F)F)cc(C(F)(F)F)c1)[C@H]1O[C@@H](n2ccc(=O)[nH]c2=O)[C@H](O)[C@@H]1O	1	-2	2	-5	3	-1	x	x
CCn1c(SCC(=O)Nc2cccc(S(=O)(=O)N(C)c3ccccc3)c2)nnc1C1CC1	5	5	4	-1	-1	-1	x	x
CN(C)c1ccc(CC(=O)N2CCCCC2c2cc(C(=O)Nc3cccc4c3CCCC4)no2)cc1 (configuration not stated)	8	-1	5	-9	-6	0	x	x
CC(Oc1ccc2c(c1)oc(=O)c1ccccc12)C(=O)NC(Cc1c[nH]c2ccc(O)cc12)C(=O)O (configuration not stated)	43*	6	6	10	25	-3	27	6.1*
COc1ccc(Br)cc1CN1CCN(S(=O)(=O)Cc2ccccc2)CC1	-8	-1	1	-2	1	-3	x	x
